This is a sample that favours compounds with a hit; in the whole collection about 2.4% have one here.
D2 PAM-1: D2 dopamine receptor (human) potentiation; HEK293 T-REx D2, calcium flux, EC20 dopamine potentiation; potentiation, % at 10 µM; P14416; AID 485347; 0.34% of 340,000 active;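 active means potentiation over 3 SD above the plate norm, cut at about 30% in these data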; further: 0% is about no effect
Target sequence (P14416 whole entry, looked up): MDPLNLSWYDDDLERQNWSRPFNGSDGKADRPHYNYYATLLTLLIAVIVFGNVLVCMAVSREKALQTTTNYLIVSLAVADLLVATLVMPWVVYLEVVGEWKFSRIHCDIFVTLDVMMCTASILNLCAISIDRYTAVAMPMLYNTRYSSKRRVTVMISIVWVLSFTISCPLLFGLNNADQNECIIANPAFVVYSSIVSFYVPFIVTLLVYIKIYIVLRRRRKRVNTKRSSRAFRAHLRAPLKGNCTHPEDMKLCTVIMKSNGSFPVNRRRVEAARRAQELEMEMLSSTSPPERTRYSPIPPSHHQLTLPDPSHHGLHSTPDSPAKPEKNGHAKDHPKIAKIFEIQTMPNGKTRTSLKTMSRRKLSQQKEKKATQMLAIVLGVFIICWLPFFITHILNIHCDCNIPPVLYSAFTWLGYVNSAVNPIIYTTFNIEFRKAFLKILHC
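Cells plated with tetracycline inducer and held overnight at 30 C; calcium dye loaded 30–90 min at room temperature; baseline taken, compound added and read 180 s; EC20 dopamine then added and read 180 s.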
D2 ag-1: activates the human D2 dopamine receptor; P14416; DiscoveRx PathHunter D2 beta-arrestin, luminescence, 90 min; 100% = 57 uM dopamine signal; activation, % (test concentration not listed); 0.084% of 360,000 active; in the data active means activation above about 40%; inconclusive means between about 15% and that limit
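DiscoveRx PathHunter D2 beta-arrestin cells (2,100/well) attached overnight, then compound-stimulated 90 min at 37 C in HBSS/10 mM HEPES/0.1% Tween-20 buffer; beta-galactosidase complementation read by luminescence after 1 h at ambient temperature. Dopamine 57 uM final (EC100) as control.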
D2 ag-2: activates the human D2 dopamine receptor. HEK293 T-REx D2 cells, calcium flux agonist mode. activation, % at 2 µM. 0.53% of 340,000 active;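 active means activation over 3 SD above normal in the single-dose calcium agonist read, cut at about 30% in these data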; further: 0% is about no effect
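Agonism scored from kinetic calcium signal (1 read/sec, 180 s) following compound pin transfer, after a 10 s baseline. Cells: HEK293 Trex line expressing inducible D2 receptor coupled to calcium, dye-loaded after overnight culture at 30 C.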
D2 antagonist: antagonists of human D2 dopamine receptor; P14416; HEK293 TREx D2 cells, calcium flux, dopamine EC80; inhibition, % at 10 µM; 2% of 340,000 active; in the data active means inhibition above about 30%; inactive means below that, where a call was filed; further: 0% is about no effect
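Measurement of antagonist activity uses fluorescent calcium dye in inducible HEK293 T-REx D2 cells: 10 s baseline, compound addition with 180 s read, EC80 dopamine addition with a further 180 s read.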
D2 PAM-2: potentiates the human D2 dopamine receptor allosterically | P14416 | DiscoveRx D2 beta-arrestin cells, luminescence, 90 min; 100% = 57 uM dopamine signal | potentiation, % (concentration not given with the values) | 0.23% of 360,000 active; in the data active means potentiation above about 50%; inconclusive means mostly about 30% to 49%
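PathHunter D2 cells, attached overnight at 37 deg C, received compound in DMSO plus dopamine at EC20 (50 nM final) for 90 min at 37 deg C. Beta-arrestin recruitment was read as luminescence after 1 h with detection reagent at ambient temperature.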
D3 ag: D3 receptor agonism confirmed, beta-arrestin readout | 4% of 2,300 active | DiscoveRx D3 beta-arrestin cells, luminescence, 90 min | Potency, µM (highest dose often 76.9 µM), for the others: top-dose activation, usual class: activators | shares compounds with D2 ag-2;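 further: potency means the concentration at half of the fitted maximal effect; 100% = dopamine control response; nearly all actives have a fitted effect of over 70% in size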
D2 ag-3: activates human D2 dopamine receptor in D3 counterscreen; 5.9% of 2,300 active; Potency, µM (highest dose often 76.9 µM), without a hit: at the top dose activation, usual class: activators; shares compounds with D2 ag-2; DiscoveRx PathHunter D2 beta-arrestin, luminescence, 90 min; response scale: percent relative to full dopamine signal; AID 720507; further: potency means the concentration at half of the fitted maximal effect; % of control where 0% means no effect; nearly all actives have a fitted effect of over 70% in size
* = called active by the depositor; ? = inconclusive; · = not tested or not shown; ! = not active in a repeat. Unless noted, the call rests on the fitted dose curve; in most records, active means well fitted activation curve with a large enough effect; inconclusive means small, poorly fitted or top-dose-only effect; inactive means flat fitted curve, though single readings scatter.

SMILES	D2 PAM-1	D2 ag-1	D2 ag-2	D2 antagonist	D2 PAM-2	D3 ag	D2 ag-3
CC1CN(CCn2cnc3c(N)ncnc32)CC(C)O1 (stereo not given)	5	0	0	46*	-4	1%	-1%
O=[N+]([O-])c1c(NCCO)cc(N2CCN(Cc3ccc4c(c3)OCO4)CC2)c2nonc12	-19	-3	40*	-12	-25	-1%	13%
CCOc1nc(-c2ccccc2)ccc1-c1noc(-c2ccc(C)cc2)n1	6	·	-2	·	·	·	·
COc1cccc(CNC(=O)C(CC(C)C)NS(=O)(=O)c2ccc3c(c2)oc(=O)n3C)c1 (stereo not given)	-8	·	0	·	·	·	·
CC(C)CCOP(=O)(c1ccc(N(C)C)cc1)C(O)c1ccccc1F (stereo not given)	8	-2	·	·	-6	·	·
O=C(CSc1nc2ccccc2n1Cc1ccc(F)c(Cl)c1)N1CCN(c2ccc(F)cc2)CC1	21	·	0	·	·	·	·
O=C(CN1CCN(c2ccccn2)CC1)Nc1cccc(F)c1	-5	4	27	-19	-4	3%	-1%
CCCC(C)NC(=O)c1cc(S(=O)(=O)N2CCCCCC2)ccc1OC (stereo not given)	4	-2	1	-12	0	-5%	0%
Cn1c2c(c(=O)n(C)c1=O)C(C(F)(F)F)(C(F)(F)F)N=C(c1ccc(Cl)cc1)N2	18	4	5	1	?	?	1%
COc1ccc(OC)c(NC(=O)CSc2nccn2-c2cc(C)cc(C)c2)c1	-5	·	0	·	·	·	·
Cc1ccc(C(=O)OC(C)C(=O)NC(C)CCc2ccccc2)o1 (stereo not given)	11	-2	0	-35	-1	-6%	-1%
O=C(O)Cc1sc(Nc2ccccc2)nc1-c1ccccc1	0	·	0	·	·	·	·
CCN1C(=O)c2ccccc2S(=O)(=O)c2ccc(C(=O)NCc3ccc(F)cc3)cc21	4	·	·	·	·	·	·
O=[N+]([O-])c1cccnc1N1CCN(Cc2ccc3c(c2)OCO3)CC1	-25	44*	89*	92*	10	-5%	?
O=C(CC1(O)C(=O)N(CCc2ccccc2)c2ccc(Br)cc21)c1ccccc1O (stereo not given)	-9	·	5	·	·	·	·
Cc1cccc(N2CCN(Cc3cn(C)nc3-c3ccccc3F)CC2)n1	-24	?	51*	30*	-7	1%	17%
Cc1nc(N2CCc3ccccc3C2)[nH]c(=O)c1Cc1ccccc1	5	0	1	12	1	·	·
CCOc1cc(CN2CCN(c3ncccn3)CC2)ccc1OC	-36	?	78*	77*	-5	20%	?
COCCN(C(=O)COc1ccccc1)c1nnc(-c2cccnc2)s1	-1	1	0	-7	28	·	·
CC1(Cc2ccc(F)cc2)C(=O)Nc2ccc(S(=O)(=O)NC3CCCCC3)cc21 (stereo not given)	·	5	·	·	-2	·	·
S=C1Nc2ccccc2Sc2ccc(Cl)cc21	14	0	0	-1	10	·	·
Cc1ccc(CC(=O)Nc2cccc(C(=O)Nc3c(C)n(C)n(-c4ccccc4)c3=O)c2)cc1C	·	-4	·	·	-8	·	·
CCCCOc1cccc(C(=O)N(Cc2sccc2C)C2CCS(=O)(=O)C2)c1 (stereo not given)	-6	·	1	·	·	·	·
O=C(CSc1nncs1)NNC(=O)c1ccco1	-5	-4	0	0	-4	-1%	-1%
CCOC(=O)Cc1c(C)nc2c(-c3ccccc3)c(-c3ccccc3)[nH]n2c1=O	7	-6	-1	10	-13	·	·
SMILES	D2 PAM-1	D2 ag-1	D2 ag-2	D2 antagonist	D2 PAM-2	D3 ag	D2 ag-3
CN(C)c1ccc(-c2cc([C@H]3[C@@H]4C=CCC[C@@]4(C)C(=O)N3Cc3ccccc3)ccc2F)cc1	11	-4	0	12	-8	·	·
CCN(CC)C(=O)COC(=O)C1CCN(S(=O)(=O)c2ccc3c(c2)OCCO3)CC1	12	6	0	18	0	2%	-3%
O=C(c1ccco1)N1CCN(Cc2cccc3ccccc23)CC1	-23	14	58*	76*	14	?	?
Cc1c(Cl)cccc1N(CC(=O)NC1CCCCC1)S(C)(=O)=O	-24	-4	72*	-12	-3	-3%	-3%
O=C(CN1CCc2ccccc2C1)Nc1ccccc1F	-17	?	47*	64*	1	?	23%
COc1ccc(CC(=O)OCC(=O)NC2CC2)cc1	-6	0	0	-13	-1	·	·
COc1ccccc1N1CCN(CC(=O)Nc2nc(C)c(C(=O)N(C)C)s2)CC1	-6	3	0	12	-19	-7%	-5%
CC(=O)N1CCN(c2ccc(NCc3ccc(C)cc3)cc2)CC1	-17	-1	0	-5	30	·	·
COc1ccc(CN2CCN(C(=O)CC(C)C)CC2)cc1	-4	-2	38*	23	-8	-2%	3%
COc1ccccc1NC(=O)N1CCN(c2ccccn2)CC1	-10	-4	37*	-30	4	5%	0%
COc1ccc(-c2noc(CC(=O)N(C)c3ccccc3F)n2)cc1	1	·	1	·	·	·	·
CC(=O)c1cccc(NC(=S)N2CCC(Cc3ccccc3)CC2)c1	-8	-2	0	8	-17	·	·
O=C(Nc1ccccc1Cl)N1CCN(c2ccccn2)CC1	-24	5	64*	15	9	-2%	-1%
COc1ccc(CNC(=O)C2CCN(S(=O)(=O)Cc3ccccc3)CC2)cc1	9	·	-2	·	·	·	·
CCOC(=O)N1CCN(CCCc2ccccc2)CC1	3	12	2	34*	-7	9%	19%
O=C(NC1CCN(Cc2ccccc2)CC1)c1c(Cl)cccc1Cl	4	-3	0	-6	-25	·	·
CCN1/C(=C/C=C/c2sc3ccccc3[n+]2CC)Sc2ccccc21	·	-7	·	·	-23	·	·
O=C(CN1CCN(c2ccccc2)CC1)Nc1ccc(Oc2ccccc2)cc1	-30	11	55*	58*	18	?	?
O=C(Cn1c(=O)cnc2ccccc21)NNC(=O)c1ccc(Cl)cc1	·	-2	·	·	-4	1%	-3%
COc1ccc(-c2nnn(CC(=O)c3c[nH]c4ccccc34)n2)cc1OC	-8	2	-1	-10	5	·	·
COc1ccc(NC(=O)c2ccc3ccccc3c2)cc1	9	5	0	2	-1	·	·
CC(=O)c1ccc(NC(=O)CN2CCN(c3ccccc3)CC2)cc1	-23	?	83*	37*	12	?	?

From PubChem
